TR-FRET SRC-2 ct: TR-FRET signal artefacts, primary screen, artefact control for PPARgamma SRC-2 agonist project, biochemical; TR-FRET artefact counter-screen; active compounds read high; TR-FRET ratio at 8 µM; 0.4% of 200,000 active; AID 1049, 2008
SRC1 TRFRET art: TR-FRET detection interference compounds, primary screen, artefact control for PPARgamma SRC-1 recruitment agonists, biochemical, TR-FRET emission ratio; TR-FRET detection artefact counter-screen; active compounds read high; TR-FRET ratio at 8 µM; 0.34% of 99,000 active; in the data active = TR-FRET ratio above about 2300
PPARg SRC1 recr: PPARgamma agonists recruiting SRC-1 coactivator, primary screen, biochemical | AID 631, 2007 | Peroxisome proliferator-activated receptor gamma (Homo sapiens), P37231 | 0.41% of 200,000 active | activation, % at 8 µM | PPARgamma-SRC-1 coactivator recruitment biochemical assay; in the data active = activation above about 19%;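 note: 0% = DMSO and 100% = reference agonist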
Target sequence (P37231 whole entry, looked up): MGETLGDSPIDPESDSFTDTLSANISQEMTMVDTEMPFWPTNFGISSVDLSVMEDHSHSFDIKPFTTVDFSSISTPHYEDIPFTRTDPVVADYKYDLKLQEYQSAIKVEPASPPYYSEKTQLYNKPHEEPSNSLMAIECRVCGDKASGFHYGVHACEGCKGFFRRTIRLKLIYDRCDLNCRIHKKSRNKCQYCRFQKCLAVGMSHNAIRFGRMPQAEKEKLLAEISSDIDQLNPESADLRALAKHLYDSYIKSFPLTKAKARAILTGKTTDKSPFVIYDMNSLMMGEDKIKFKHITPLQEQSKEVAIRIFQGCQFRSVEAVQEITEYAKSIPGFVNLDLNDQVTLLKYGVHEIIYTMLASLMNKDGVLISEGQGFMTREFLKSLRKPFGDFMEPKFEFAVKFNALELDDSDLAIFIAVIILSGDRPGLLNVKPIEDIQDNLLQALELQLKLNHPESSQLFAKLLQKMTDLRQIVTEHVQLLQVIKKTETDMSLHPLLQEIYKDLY
PPARg SRC3 recr: PPARgamma agonists recruiting SRC-3 coactivator, primary screen, biochemical. 0.26% of 200,000 active. activation, % at 8 µM. biochemical PPARgamma/SRC-3 coactivator recruitment assay. Peroxisome proliferator-activated receptor gamma (Homo sapiens), P37231; in the data active = activation above about 23%;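 note: 0% = DMSO and 100% = reference agonist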
SRC3 TRFRET art: TR-FRET detection interference compounds, artefact control for PPARgamma SRC-3 recruitment agonists, biochemical, TR-FRET ratio; AID 1048, 2008; TR-FRET ratio at 8 µM; TR-FRET artefact counter-screen, PPARgamma/SRC-3 format; active compounds read high; 0.39% of 99,000 active
PPARg SRC-2 ag: agonists of PPARg-SRC-2 recruitment, primary screen, biochemical, HTS; Peroxisome proliferator-activated receptor gamma (Homo sapiens), P37231; activation, % at 8 µM; 0.34% of 200,000 active; PPARgamma LBD-SRC-2 recruitment; in the data active = activation above about 22%;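 note: 0% = vehicle and 100% = reference agonist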
* hit, by the source's call; x = not tested or not shown. The list is not random: actives were taken first. Their share in the collection is about 0.84%. Cut-off read from the data, not from the text of the source, unless noted: active = TR-FRET ratio above about 2000; inactive = the rest.

SMILES	TR-FRET SRC-2 ct	SRC1 TRFRET art	PPARg SRC1 recr	PPARg SRC3 recr	SRC3 TRFRET art	PPARg SRC-2 ag
CCOC(=O)N1C=CC=C[C@@H]2[C@@H](N3C(=O)c4ccccc4C3=O)C(=O)N21	1533	1896	-2	0	1425	3
O=C(c1cnn2c(C(F)F)cc(-c3ccccc3)nc12)N1CCCc2ccccc21	1429	x	3	-5	x	-1
C=CCn1c(-c2csc(-c3ccc(Cl)cc3)n2)n[nH]c1=S	1851	x	7	13	x	10
C=CCn1sc(=N)c(C#N)c1N	1496	2074	5	-3	1624	0
O=C(COC(=O)C1CCN(S(=O)(=O)c2cccs2)CC1)c1cc2ccccc2o1	2135*	x	-3	0	x	7
O=c1[nH]c(=S)[nH]c2sccc12	2050*	2108	-1	6	1856	8
O=C(O)C1Cc2[nH]cnc2C(c2ccccc2O)N1 (configuration not stated)	1483	1857	2	-1	1532	4
Cc1ccsc1/C=N/Nc1nc2ccccc2[nH]1	1670	2515*	13	8	1746	17
O=C(Nc1ccc2ccccc2c1)c1cn(-c2ccccc2)nc1-c1cccs1	2107*	x	11	14	x	9
CCOC(=O)CS(=O)(=O)c1ccc(O)cc1	1582	1801	21*	3	1704	0
CC(C)C(Sc1nc(-c2ccccc2)cc(-c2ccccc2)c1C#N)C(=O)O (configuration not stated)	1171	1481	-5	4	1489	-7
CCOC(=O)c1cc(-c2ccc3c(c2)OCO3)nc2onc(C)c12	1971*	x	2	-4	x	10
CCN(CC)S(=O)(=O)c1cc(NC(=O)C(C)OC(=O)c2[nH]c(C)c(C(C)=O)c2C)ccc1C (configuration not stated)	1391	1790	2	4	1607	-8
Nc1nnc(/C=C/c2ccccc2)s1	1522	1791	6	1	1739	-1
O=C(Nc1nc(-c2ccc3ccccc3c2)cs1)C1CCN(S(=O)(=O)c2cccs2)CC1	1939	2268	9	9	2381*	15
Cc1nc(C(=O)N2CCc3c([nH]c4ccccc34)C2c2cc(F)ccc2F)cs1 (configuration not stated)	1440	1645	-6	2	1478	-3
Cc1cc(C)c(S(=O)(=O)N(C)CC(N)=O)c(C)c1	1468	x	1	-10	x	-5
CCNC(=O)CCSc1nnc(-c2ccco2)o1	1793	1915	9	6	1768	7
CCOC(=O)c1oc2ccc(S(=O)(=O)N3CCC(C)CC3)cc2c1C	1625	x	46*	15	x	-1
Clc1ccc(-c2ccc(-c3nn4c(-c5ccco5)nnc4s3)o2)cc1	1589	x	10	-6	x	5
CC(C)N(Cc1cn[nH]c1-c1ccc(-c2ccccc2)cc1)Cc1nccn1C	1602	1734	3	5	1674	-3
CC1=[N+](C)c2c(ccc3cccnc23)C1(C)C	1326	1600	-9	2	1547	3
Cc1ccc2nc(SCC(=O)NCc3ccco3)c(C#N)cc2c1	2312*	x	10	10	x	16
O=C(CSc1nc2ccccc2n1CCc1ccccc1)c1ccc(O)c(O)c1	1502	1586	4	3	1521	1
c1ccc(-c2nnsc2-c2ncc[nH]2)cc1	1496	1803	-5	1	1443	2
O=C(Nc1ccc(Cl)cc1)Nc1ccc(S(=O)(=O)Nc2ncccn2)cc1	1569	1792	4	4	1543	7
COc1ccc(-n2c(O)c(C=Nc3ccccc3)c3ccccc3c2=O)cc1	1565	1953	1	-1	1574	2
N#C/C(=C\c1cccc2ccccc12)c1nn(-c2ccccc2)c(N)c1C#N	1650	x	19*	16	x	17
Cc1ccc2cc(C#N)c(NCc3ccccc3)nc2c1	1722	2504*	19	18	2317*	17
NC(=S)Nc1cccc2cc3ccccc3cc12	1632	x	14	16	x	22*

Source: PubChem BioAssay
